# Experimental data as given in the supplement of paper PMC9023506.
# Structures can show the parent of a compound that is named as a salt.
# System: Danio rerio larvae (5 dpf)
# Assay: optomotor response to blue moving lines, difference vs DMSO (percentage points (treated minus DMSO)); higher = more of the behaviour than the DMSO vehicle control
# Conditions: 10 µM; exposure time: 3 h pre-incubation + 3 h imaging
# Description: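 5-dpf wild-type zebrafish larvae were imaged in 96-well plates. They were treated with 190 Tocris FDA-approved drugs at 10 µM (1 µl/ml DMSO) for 3 h before and 3 h during imaging at 28.5 °C, 48 larvae per drug. Automated image analysis gave % time moving and optomotor responses. Values are drug group mean minus DMSO vehicle mean (n=844), in percentage points, for 10 behaviours.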
row,SMILES,optomotor response to blue moving lines
1,CN1C[C@H](C(=O)N[C@]2(C)O[C@@]3(O)[C@@H]4CCCN4C(=O)[C@H](Cc4ccccc4)N3C2=O)C[C@@H]2c3cccc4[nH]cc(c34)C[C@H]21 [Dihydroergotamine mesylate],12.8
2,CC(O)(CS(=O)(=O)c1ccc(F)cc1)C(=O)Nc1ccc(C#N)c(C(F)(F)F)c1 (configuration not stated) [Bicalutamide],-16.6
3,CCN(C)C(=O)Oc1cccc([C@H](C)N(C)C)c1 [Rivastigmine tartrate],1.1
4,O=c1[nH]c2ccccc2n1C1CCN(CCCC(c2ccc(F)cc2)c2ccc(F)cc2)CC1 [Pimozide],-7.76
5,CC(C)C[C@H]1C(=O)N2CCC[C@H]2[C@]2(O)O[C@](NC(=O)[C@@H]3C=C4c5cccc6[nH]c(Br)c(c56)C[C@H]4N(C)C3)(C(C)C)C(=O)N12 [Bromocriptine mesylate],-29.3
6,CC[C@@H](C(N)=O)N1CCCC1=O [Levetiracetam],6.19
7,COc1ccc(C(CN(C)C)C2(O)CCCCC2)cc1 (configuration not stated) [Venlafaxine hydrochloride],3.9
8,COc1cc2c(cc1OC)C1CC(=O)C(CC(C)C)CN1CC2 (configuration not stated) [Tetrabenazine],-7.81
9,N[C@@H]1C[C@H]1c1ccccc1 [Tranylcypromine hydrochloride],13.5
10,C=CCN1C[C@H](C(=O)N(CCCN(C)C)C(=O)NCC)C[C@@H]2c3cccc4[nH]cc(c34)C[C@H]21 [Cabergoline],-0.85
11,C=C1C[C@@H]2[C@H](CC[C@]3(C)C(=O)CC[C@@H]23)[C@@]2(C)C=CC(=O)C=C12 [Exemestane],-2.19
12,Cc1cccc([C@H](C)c2c[nH]cn2)c1C [Dexmedetomidine hydrochloride],-12.4
